# Shown are actives, neighbours in structure and some others; about 2.9% of the full set was active somewhere.
# PLCg1 inh = blocks human PLC-gamma1 enzyme activity; P19174; purified PLC-gamma1, fluorogenic substrate, fluorescence; inhibition, % at 12.2 µM; hit rate 0.84% among 370,000; AID 720700; in the data active = inhibition above about 9.5%
# KLK7 zymogen act = activators of human kallikrein-7 zymogen. P49862. purified proKLK7, EDANS-DABCYL substrate fluorescence; 100% is mature enzyme control, 0% vehicle. activation, % at 7 µM. hit rate 0.9% among 370,000. AID 652039;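 active = activation above the mean of all tested compounds plus 3 SD, computed per campaign excluding outliers beyond control limits, cut at about 13% in these data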
# PLC-beta3 inh = inhibitors of human phospholipase C beta3 | Q01970 | Purified PLC-beta3, fluorogenic substrate, fluorescence | inhibition, % at 12.2 µM | hit rate 0.18% among 370,000 | AID 720704
# ADAM10 inh = inhibits human ADAM10 | O14672 | recombinant ADAM10, EDANS/DABCYL FRET peptide cleavage, 3 h | inhibition, % at 7 µM | hit rate 0.62% among 370,000;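 active = inhibition above a per-campaign cutoff equal to the mean of compounds falling between control-based bounds plus 3 SD, cut at about 20% in these data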
# Target sequence (O14672 214-748 limits assumed): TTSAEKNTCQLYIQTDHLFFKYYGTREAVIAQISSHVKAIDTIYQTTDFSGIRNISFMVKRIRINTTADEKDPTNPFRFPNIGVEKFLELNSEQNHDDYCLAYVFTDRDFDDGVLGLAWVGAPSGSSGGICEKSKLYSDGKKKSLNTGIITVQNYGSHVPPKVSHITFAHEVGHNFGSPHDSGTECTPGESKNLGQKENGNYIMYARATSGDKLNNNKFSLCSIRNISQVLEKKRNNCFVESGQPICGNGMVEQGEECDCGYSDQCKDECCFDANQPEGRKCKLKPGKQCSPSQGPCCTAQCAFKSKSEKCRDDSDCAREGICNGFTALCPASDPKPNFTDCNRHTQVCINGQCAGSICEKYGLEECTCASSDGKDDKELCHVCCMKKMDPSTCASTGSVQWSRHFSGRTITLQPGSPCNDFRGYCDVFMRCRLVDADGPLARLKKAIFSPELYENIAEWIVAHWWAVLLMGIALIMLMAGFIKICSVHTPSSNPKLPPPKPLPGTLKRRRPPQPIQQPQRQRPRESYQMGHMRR
# ADAM17 inh = inhibitors of human ADAM17; AID 720648; inhibition, % at 6.95 µM; recombinant ADAM17, EDANS/DABCYL FRET peptide cleavage; P78536; hit rate 0.83% among 370,000;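 active = inhibition above the mean of compounds lying between control limits plus 3 SD, set per campaign, cut at about 8.5% in these data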
# PLCg1 ctr = PLC-gamma1 inhibition, counter-screen for PLC-beta3 hits | inhibition, % at 12.3 µM | hit rate 3.1% among 3,300 | purified PLC-gamma1, fluorogenic substrate, fluorescence | shares compounds with PLCg1 inh | AID 743258; in the data active = inhibition above about 9.5%
# PLCb3 confirm = confirmation of human PLC-beta3 inhibitors; inhibition, % at 12.3 µM; shares compounds with PLCg1 inh; AID 743261; hit rate 1% among 3,300; purified PLC-beta3, fluorogenic substrate fluorescence
# A number is an active result; n = inactive; x = not tested or not shown. Rule as the data show it, unless noted: active = inhibition above about 11%; inactive = the rest.
SMILES,PLCg1 inh,KLK7 zymogen act,PLC-beta3 inh,ADAM10 inh,ADAM17 inh,PLCg1 ctr,PLCb3 confirm
O=C1CC(NS(=O)(=O)c2ccc([N+](=O)[O-])cc2)CN1c1ccc2c(c1)OCCO2 (stereo not drawn),n,n,n,n,n,x,x
Cc1cccc(-c2nnc(SCc3cccc4ccccc34)n2-c2ccc(Cl)cc2)c1,n,n,n,n,n,x,x
NN1C(=O)/C(=C\c2ccco2)SC1=S,18,n,n,n,n,n,n
CCCCn1c(-c2nonc2NC(=O)c2ccccc2Cl)nc2ccccc21,12,n,n,n,n,n,n
Nc1[nH]c(C(=O)c2ccccc2)c(-c2ccc(Cl)c(Cl)c2)c1C(=O)NCCc1c[nH]c2ccccc12,n,n,n,n,n,x,x
O=C1NC[C@@H](CCCCN2C[C@H](Cc3ccccc3)N(Cc3ccccc3)C(=O)C2=O)N(CCc2ccccc2)C1=O,n,n,n,n,n,x,x
C[C@H]1CN(C(=O)OC(C)(C)C)CCN1c1ccc(N2CCS(=O)(=O)CC2)c(C#N)c1,n,n,n,n,n,x,x
Cc1cccc(-c2nn(-c3ccccc3)cc2C(=O)Nc2cccc(S(=O)(=O)NC3=NCCC3)c2)c1,11,n,n,n,n,n,n
Cc1[nH]c(=O)[nH]c(=O)c1Sc1ccccc1[N+](=O)[O-],12,n,n,n,n,n,n
COc1cc2c(cc1OCc1ccccc1)/C(=C/C(=O)OCc1ccccc1)OC2,n,n,n,n,n,x,x
c1csc(-c2nc3nc4ccccc4nc3n2Cc2ccc3c(c2)OCO3)c1,n,n,n,n,n,x,x
CCN(CC)S(=O)(=O)c1cccc(NC(=O)CNc2cccc(S(=O)(=O)N3CCCC3)c2)c1,n,n,n,n,n,x,x
CCOC(=O)[C@]12CCCCC/C=C\1N(CCc1ccc(Cl)cc1)C(=O)[C@H]2CC(=O)NCCC(C)C,n,n,n,n,n,x,x
Cc1cccc(NC(=O)c2nc[nH]c2C(=O)NCCCCCNC(=O)OC(C)(C)C)c1,n,n,n,n,n,x,x
CC(C)c1ccc(NC(=O)c2cccc(NC3=NC4CS(=O)(=O)CC4S3)c2)cc1 (stereo not drawn),9.6,n,n,n,n,n,n
COCC(C)n1c(SCc2nc(N)nc(Nc3ccccc3C)n2)nc2ccccc2c1=O (stereo not drawn),11,n,n,n,n,n,n
O=C(Nc1ccc(Cl)cc1)c1cccc(NC2=NC3CS(=O)(=O)CC3S2)c1 (stereo not drawn),12,n,n,n,n,n,n
C=CCN1C(=O)/C(=C/N(C)C)S/C1=N\S(=O)(=O)c1cccs1,n,n,12,n,n,n,n
Clc1nc(N2CCOCC2)ncc1Br,12,n,n,n,n,n,n
N#Cc1c(C(F)(F)F)cc(-c2ccc(F)cc2)[nH]c1=O,n,n,n,n,n,x,x
CC1=NN(C(N)=S)C(=O)C1N=Nc1ccc(C)cc1C (stereo not drawn),n,n,n,n,n,x,x
CCCCOc1ccc(CSCCNC(=S)Nc2ccccc2)cc1,n,n,n,n,n,x,x
COc1ccc(NC(=O)COc2coc(CN3CCN(c4ccccc4)CC3)cc2=O)cc1,n,n,n,n,n,x,x
O=C(NCc1ccccc1)[C@H]1CCCN1C(=O)[C@H]1CCCN1C(=O)c1cccc(Cl)c1,n,n,n,n,n,x,x
O=C1/C(=C/c2ccco2)SC(=S)N1c1cccnc1,12,n,n,n,n,n,n
SMILES,PLCg1 inh,KLK7 zymogen act,PLC-beta3 inh,ADAM10 inh,ADAM17 inh,PLCg1 ctr,PLCb3 confirm
N#Cc1ccc(OCC(=O)Nc2cc(S(=O)(=O)N3CCOCC3)ccc2N2CCCC2)cc1,n,n,n,n,n,x,x
Cc1ccc(NC(=O)c2cnccn2)cc1C,11,n,n,n,n,n,n
COc1ccc(NC(=O)N(C)C[C@H]2Oc3c(NC(=O)NC(C)C)cccc3C(=O)N([C@H](C)CO)C[C@@H]2C)cc1,n,n,11,n,n,n,n
COc1ccc(CNc2nc3c(c(=O)n(Cc4ccc(Cl)cc4)c(=O)n3C)n2C)cc1,10.2,n,n,n,n,n,n
C=CC[C@@H](CC(=O)N[C@@H](CO)Cc1ccccc1)C(=O)N[C@H](COC(=O)[C@@H](CC=C)Cc1ccc(F)cc1)Cc1ccccc1,n,n,n,n,n,x,x
COc1ccc(OC)c(S(=O)(=O)N2CCCC(C(=O)N3CCN(Cc4ccccc4)CC3)C2)c1 (stereo not drawn),n,n,n,n,n,x,x
Cc1nc(SCC(C)C)[nH]c(=O)c1Cc1ccccc1,n,n,n,n,n,x,x
CC(=O)Nc1ccc(NC(=O)COC(=O)c2ccc(C)s2)cc1,11,n,n,n,n,n,n
CCNC(=O)C1(C)CCN(C(=O)c2ccc(OC)c(OC)c2)C1 (stereo not drawn),9.7,n,n,n,n,n,n
CC/C(Cc1ccccc1)=N/NC(=O)CNC(=O)c1ccc(Cl)cc1Cl,11,n,n,n,n,n,n
CCOC(=O)N(NC(=O)C(O)(c1ccccc1)c1ccccc1)c1ccccc1,14,n,n,n,n,n,n
CN(C)N1C(=O)CC(NNC(=O)c2ccncc2)C1=O (stereo not drawn),10,n,n,n,n,n,n
COC(=O)[C@H](CC(C)C)N(Cc1cn(CC2CCCCC2)nn1)S(=O)(=O)c1ccc(F)cc1Br,n,n,n,n,n,x,x
O=C(/C=C/Nc1ccc(Br)cc1F)c1ccco1,n,n,n,n,n,x,x
COc1ccc(S(=O)(=O)N(C)C)cc1NC(=O)[C@H](Cc1ccccc1)N1C(=O)c2ccccc2C1=O,9.8,n,n,n,n,n,n
CC(C)CNC(=O)CSc1n[nH]c(=O)n1CCc1ccccc1,13,n,n,n,n,n,n
COc1ccc(S(=O)(=O)Oc2ccc3c(c2)O/C(=C\c2cccnc2)C3=O)cc1,n,n,n,n,n,x,x
COc1cc(/C=N/Nc2nc(Nc3ccccc3)nc(N3CCCCC3)n2)ccc1OCC(=O)O,12,n,n,n,n,n,n
CCCCOCCCNC(=O)C[C@H]1C[C@@]2(C(=O)OC)C(=C[C@H](COCc3ccccc3)O[C@@H]2C)N(Cc2ccc(Cl)cc2Cl)C1=O,n,n,n,n,n,x,x
Cc1ccc(CN2CCC(c3cc(-c4ccc(Cl)cc4)n[nH]3)CC2)cc1,10.6,n,n,n,n,n,n
Cc1cccc(NCC(=O)N/N=C\c2cccn2C)c1,10.8,n,n,n,n,n,n

# Assay outcomes (PubChem)
